According to PubChem BioAssay (EPA / NIEHS):
Activity calls are given as the source filed them. How the source made its calls: active means hit-call score of the fitted dose curve at least 0.9, where 1 is the maximum; inactive means score below 0.9.

Read-out: Signal transducer and activator of transcription 3 (Homo sapiens) (UniProt P40763)
Experiment: LTEA_HepaRG_STAT3: Life Technologies and Expression Analysis (LTEA) Assay for Signal transducer and activator of transcription (STAT3) using HepaRG (AID 2283529)
Conditions: mRNA level, 48 h; actives raise or lower the signal
Description: LTEA_HepaRG is a cell based, multiplexed-readout assay that uses HepaRG, a human liver cell line, with measurements taken at 48 hours after chemical dosing on a 96-well plate.LTEA_HepaRG_STAT3 is one of 102 assay component(s) measured in the LTEA HepaRG cell culture assay. It is a marker of Cell proliferation, survival, death.Data from the assay component LTEA_HepaRG_STAT3 was analyzed into 1 endpoint. This assay endpoint, LTEA_HepaRG_STAT3, was analyzed with bidirectional fitting relative to DMSO as the negative control and baseline of activity. Using a type of inducible reporter, measures of mRNA induction for gain or loss-of-signal activity can be used to understand regulation of transcription factor activity. To generalize the intended target to other relatable targets, this assay endpoint is annotated to the dna binding intended target family, where the subfamily is stat protein.
A total of 1060 chemcials from the ToxCast library were tested in eight-point concentration-response experiments. Cell culture and cytotoxicity assays were conducted at Thermo Fisher Scientific's Custom Services facility (Madison, WI). A single lot of human HepaRG cells (Thermo Fisher Scientific, Frederick, MD) was used for the cell culture experiments. 96-well format collagen type I coated plates of human HepaRG cells were prepared using established methods. Briefly, cryopreserved HepaRG cells were thawed, plated at a density of approximately 100,000 cells/well in HepaRG Thaw, Plate, and General Purpose media (HPRG770, Thermo Fisher Scientific), and incubated for 48 hours. 0.5% DMSO was selected as vehicle control to balance the requisite need of DMSO in HepaRG cultures to maintain differentiation (for example, baseline metabolism, proportions of hepatocytes vs. cholangiocytes), while enabling further hepatic receptor pathway activation (for example, PXR and CAR) in response to chemical exposure. 48 hours after plating, the culture medium was replaced with HepaRG Serum-Free Incudtion Media. Cells were exposed to each test chemical in duplicate and maintained in CO2 incubators for another 48 hours. Chemical plates were thawed to room temperature and 200x concentrations of treatment groups were prepared. 8-point conentration-reponse curves were made with the highest exposure at 100 uM, followed by half-log dilutions, all in 0.5% DMSO. Each test plate contained variouse controls, induction positive controls (1mM phenobarbital), cytotoxicity positive controls ([…] aflatoxin B1), vehicle controls (0.5% DMSO), and total lysis controls (0.5% DMSO). Cell morphology images were taken using an Essen IncuCyte FLR automated microscope, with six 96-well plates imaged in about 24 minutes. Images were captured and exported and JPEG files. Spent culture media was transfered to black-well plates for the LDH assay, and remaining media was sorted at -80 C for later use. Cells were treated with RLT buffer and frozen until shipped for gene expression analysis. Total RNA was isolated from the cell suspension in 75 uL of Buffer RLT (Qiagen, Germantown, MD 20874) by Quintiles/Expression Analysis (Durham, NC) using a custom isolation procedure. Total RNA from each plate well was transferred to a preamplification plate. Fluidigm's 96.96 Dynamic ArrayTM (Fluidigm, Amsterdam, the Netherlands) technology was used for gene expression analyses by quantitative reverse transcription polymerase chain reaction (qRT-PCR, performed by Quintiles/Expression Analysis, Durham, NC)89. Standard TaqManTM Assays (Applied Biosystems/ThermoFisher Scientific, Foster City, CA) were used to assess the expression of 93 genes selected based on their selectivity and sensitivity to important hepatic receptors known to be modulated by environmental chemicals; importance in human hepatocyte functionality; and hepatotoxicity. […]

Signal transducer and activator of transcription 3 (Homo sapiens), sequence (P40763 whole entry, looked up): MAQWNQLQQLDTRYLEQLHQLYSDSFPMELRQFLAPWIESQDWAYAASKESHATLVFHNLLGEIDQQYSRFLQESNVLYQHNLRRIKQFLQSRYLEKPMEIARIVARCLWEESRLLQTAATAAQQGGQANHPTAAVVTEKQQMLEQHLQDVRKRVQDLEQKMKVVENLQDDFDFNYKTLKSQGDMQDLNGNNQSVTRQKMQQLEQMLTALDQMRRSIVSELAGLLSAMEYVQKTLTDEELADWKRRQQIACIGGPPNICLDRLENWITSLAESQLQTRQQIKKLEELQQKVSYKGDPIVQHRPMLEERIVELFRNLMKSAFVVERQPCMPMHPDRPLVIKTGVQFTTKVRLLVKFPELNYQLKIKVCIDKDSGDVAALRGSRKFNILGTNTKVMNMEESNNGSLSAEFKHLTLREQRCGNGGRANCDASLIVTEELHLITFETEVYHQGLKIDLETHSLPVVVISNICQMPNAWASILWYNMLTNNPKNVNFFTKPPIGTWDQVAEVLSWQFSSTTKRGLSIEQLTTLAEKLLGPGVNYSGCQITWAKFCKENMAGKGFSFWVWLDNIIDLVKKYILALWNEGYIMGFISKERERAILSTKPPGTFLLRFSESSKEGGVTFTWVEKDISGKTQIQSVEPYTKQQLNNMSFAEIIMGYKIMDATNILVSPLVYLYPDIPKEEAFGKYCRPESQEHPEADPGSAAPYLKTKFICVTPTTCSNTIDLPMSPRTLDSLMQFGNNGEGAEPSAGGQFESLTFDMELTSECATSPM

| SMILES | outcome | AC50 |
| --- | --- | --- |
| CCOC(=O)c1ccc(C2CCC(NC[C@H](O)COc3ccc(O)c(NS(C)(=O)=O)c3)CC2)cc1 (stereo not given in full) | inactive |  |
| Cc1c(-c2cccnc2)c2ccccc2n1CCCCC(=O)O | inactive |  |
| CC(O)CN(CCN(CC(C)O)CC(C)O)CC(C)O (stereo not given) | inactive |  |
| NC(=O)NO | inactive |  |
| CCCCCCCCO | inactive |  |
| CC(C)CCO | inactive |  |
| CC(C)CCCCCCOC(=O)c1ccc(C(=O)OCCCCCCC(C)C)c(C(=O)OCCCCCCC(C)C)c1 | inactive |  |
| CC1=CC(=O)CC(C)(C)C1 | inactive |  |
| CC(=O)OC[C@H]1O[C@@](COC(C)=O)(O[C@H]2O[C@H](COC(C)=O)[C@@H](OC(C)=O)[C@H](OC(C)=O)[C@H]2OC(C)=O)[C@@H](OC(C)=O)[C@@H]1OC(C)=O | inactive |  |
| O=C1OC(=O)C2C3C=CC(C3)C12 (stereo not given) | inactive |  |
| C1=CCCC=CCCC=CCC1 | inactive |  |
| O=C(O)c1cc(N=Nc2ccc(S(=O)(=O)Nc3ccccn3)cc2)ccc1O | inactive |  |
| O=C1CCCCCN1 | inactive |  |
| CCCN(C1CCN(C(=O)C2CCNCC2)CC1)[C@@H]1CCc2ccc(OC)cc2C1 |  | 256 nM (active) |
| O=C(CCCCCCCCc1cccnc1)N1CCC(C=C(c2ccccc2)c2ccccc2)CC1 | inactive |  |
| CC[C@H](C)C(=O)O[C@H]1C[C@@H](C)C=C2C=C[C@H](C)[C@H](CC[C@@H]3C[C@@H](O)CC(=O)O3)[C@H]21 | inactive |  |
| C1N2CN3CN1CN(C2)C3 | inactive |  |
| CCOC(=O)COc1ccc2c(c1)CC(NCC(O)c1cccc(Cl)c1)CC2 (stereo not given) | inactive |  |
| CC(C)=CCC/C(C)=C\CO | inactive |  |
| CC[C@H]1CC[C@H](NCc2cc3c(cc2OC)[C@H]2C[C@H]2C(=O)N3C)[C@H](c2ccccc2)N1 | inactive |  |

| SMILES | outcome | AC50 |
| --- | --- | --- |
| CCCCC(CC)COC(=O)CCCCCCCCC(=O)OCC(CC)CCCC (stereo not given) | inactive |  |
| On1ccccc1=S | inactive |  |
| CCCCCCc1ccc(O)cc1O | inactive |  |
| O=C(NS(=O)(=O)/C=C/c1ccccc1)c1ccc(F)cc1Cl | inactive |  |
| CC(C)(O)c1coc(S(=O)(=O)NC(=O)Nc2c3c(cc4c2CCC4)CCC3)c1 | inactive |  |
| C[C@](N)(Cc1ccc(O)c(O)c1)C(=O)O | inactive |  |
| Cc1ccc(S(=O)(=O)O)cc1C | inactive |  |
| O=C(O)c1cccc(Oc2ccccc2)c1 | inactive |  |
| Nc1nc2ncc(CNc3ccc(C(=O)N[C@@H](CCC(=O)O)C(=O)O)cc3)nc2c(=O)[nH]1 | inactive |  |
| O=c1n(CC2CO2)c(=O)n(CC2CO2)c(=O)n1CC1CO1 (stereo not given) | inactive |  |
| CC(C)=CCCC(C)CCO (stereo not given) | inactive |  |
| CCNc1ccccc1 | inactive |  |
| Nc1cccc(N)c1 | inactive |  |
| COc1cccc(-c2ccc(/C=C\CN3CCCCCC3)cc2Cl)c1 | inactive |  |
| CCCCCCCCCCCCCCCO | inactive |  |
| CC(=O)OCCC(C)C | inactive |  |
| C=CC(=C)CCC=C(C)C | inactive |  |
| COc1ccc(-n2nc(C(F)F)cc2-c2ccc(S(C)=O)cc2)cc1 (stereo not given) | inactive |  |
| CNCc1ccc(NC(=O)c2c[nH]c3c2C(=O)CCC3)cc1 | inactive |  |
| O=P(OC(CCl)CCl)(OC(CCl)CCl)OC(CCl)CCl | inactive |  |
